Among all 190,000 compounds or so, about 810 (0.43%) were called active. Cut-off read from the data, not from the text of the source: active = inhibition above about 50%; inactive = the rest. This excerpt belongs to a sample that is enriched for actives.
These molecules were tested against Mannose-6-phosphate isomerase (Homo sapiens) (UniProt P34949) (assay: MPI enzyme activity inhibition – biochemical, fluorescence intensity, coupled assay, primary screen (AID 1209;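 note: plate controls were DMSO vehicle for no effect and wells lacking substrate for full effect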)). Conditions: purified PMI enzyme, at 20 µM, stronger effect = higher value.
Sequence of Mannose-6-phosphate isomerase (Homo sapiens) (P34949 whole entry, looked up): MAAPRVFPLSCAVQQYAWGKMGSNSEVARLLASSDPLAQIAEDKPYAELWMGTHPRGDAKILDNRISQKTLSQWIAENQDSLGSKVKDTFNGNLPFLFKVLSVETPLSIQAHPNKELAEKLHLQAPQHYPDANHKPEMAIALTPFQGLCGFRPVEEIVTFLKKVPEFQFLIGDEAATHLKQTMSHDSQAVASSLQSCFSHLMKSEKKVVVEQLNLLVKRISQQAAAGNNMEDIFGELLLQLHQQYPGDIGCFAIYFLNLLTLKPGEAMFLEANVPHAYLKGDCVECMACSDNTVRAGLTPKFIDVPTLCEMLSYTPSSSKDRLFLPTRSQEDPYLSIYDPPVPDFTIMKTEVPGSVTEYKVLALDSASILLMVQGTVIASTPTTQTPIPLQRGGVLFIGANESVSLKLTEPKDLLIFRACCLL

SMILES | inhibition
COc1cccc(/C=N/NC(=O)c2ccccc2)c1OS(=O)(=O)c1ccccc1 | 2.4% (inactive)
Cc1ccc(C(=O)CSc2ncn[nH]2)cc1 | -6.3% (inactive)
COc1ccccc1-c1nnc(SCC(=O)O)n1-c1ccccc1 | 0.5% (inactive)
O=C(NC(Nc1ncccn1)C(=O)c1ccccc1)c1ccccc1 (stereo unspecified) | -2% (inactive)
CCN1C(=O)N(C)C2(c3ccccc3)N(C)C(=O)N(C)C12c1ccccc1 (stereo unspecified) | 13.6% (inactive)
O=C1NC(=O)/C(=C/c2ccc(O)cc2)S1 | -8.7% (inactive)
COC(=O)C1=C(C)N(Cc2ccco2)C(=O)/C1=C\c1ccc([N+](=O)[O-])cc1 | -16.2% (inactive)
NS(=O)(=O)c1ccc(CCNC(=O)c2ccc3nc4ccc(Cl)cc4c(=O)n3c2)cc1 | -11.6% (inactive)
COc1ccc(Nc2nc3ccc(OC)cc3s2)cc1 | -0.9% (inactive)
C/C(=N\NC(=O)C(c1ccccc1)c1ccccc1)c1ccccn1 | -5% (inactive)
NCCCC[C@@H]1NC(=O)[C@H](CCC(=O)O)NC(=O)c2cc([N+](=O)[O-])cc(I)c2OCC[C@@H](C(N)=O)NC1=O | -36.4% (inactive)
COC(=O)c1ccc(CN(C)S(=O)(=O)c2ccc(C)cc2)o1 | -1.6% (inactive)
CC1(C)c2ssc(=S)c2-c2ccccc2N1C(=O)CSC1=NCCS1 | 14.3% (inactive)
COc1ccc(-c2cc(C(=O)Nc3cc(S(=O)(=O)N4CCOCC4)ccc3N3CCOCC3)c3ccccc3n2)cc1 | -22.7% (inactive)
COc1cc(/C=N/Nc2nc(N3CCCC3)nc(N3CCCC3)n2)ccc1O | 7.9% (inactive)
CCC(=O)Nc1ccccc1-c1nnn(CC(=O)N2c3ccccc3CC2C)n1 (stereo unspecified) | 13% (inactive)
Oc1ccc(-c2cn3c(n2)SCC3)cc1 | -8.6% (inactive)
O=C(NCC1CC1)c1ccc(Nc2nc3ccc(Br)cc3[nH]2)cc1 | 84% (active)
CCOCC(=O)Nc1nc2ccc(OCC)cc2s1 | -3% (inactive)
CCOc1ccccc1NC(=O)C1CCN(S(=O)(=O)c2c(C)nn(C)c2C)CC1 | 112% (active)
COc1ccc(NC(=O)C(C)Oc2ccc(/C(C)=N\O)cc2)cc1 (stereo unspecified) | -0.3% (inactive)

SMILES | inhibition
O=c1cnnc(Nc2cccc(C(F)(F)F)c2)[nH]1 | -10.6% (inactive)
Cn1c(SCC(=O)N2CCN(c3ccccc3)CC2)nnc1-c1ccco1 | 4.2% (inactive)
Cc1ccc(NC(=S)NNC(=O)Cn2nc(C(F)F)cc2C(F)F)cc1 | -10% (inactive)
CCOC(=O)C1=C(C)NC2(O)c3ccccc3C(=O)C12O (stereo unspecified) | 12.1% (inactive)
O=c1cc(O)c2sc(Nc3ccc(F)c(Cl)c3)nc2[nH]1 | 41.4% (inactive)
Cc1cc(C)cc(NC(=S)Nc2cccc3cnccc23)c1 | 66.2% (active)
COc1ccccc1NC(=O)Cn1cnc2c(oc3ccccc32)c1=O | 4.7% (inactive)
CCN(C(=O)c1ccnn1C)c1ccccc1 | -6.3% (inactive)
O=C(C1CCCN(CCCc2ccccc2)C1)N1CCCCCC1 (stereo unspecified) | -9.9% (inactive)
CCOC(=O)c1c(C)oc2c1c(C(c1cccnc1)N1CCCCC1)c(O)c1ccccc12 (stereo unspecified) | 28.2% (inactive)
COC(=O)c1cn(C(=O)c2ccc(C)cc2)c2ccccc12 | 12.6% (inactive)
COc1ccc(-c2oc3c(CC=C(C)C)c(O[C@@H]4O[C@H](CO)[C@@H](O)[C@H](O)[C@H]4O)cc(O)c3c(=O)c2O[C@@H]2O[C@@H](C)[C@H](O)[C@@H](O)[C@H]2O)cc1 | 5.6% (inactive)
Cc1cc(C(=O)Nc2ccc(C(=O)O)cc2)c(-c2ccccc2)o1 | 4% (inactive)
O=C(Nc1ccc(Cl)cc1)NC1CCCc2ccccc21 (stereo unspecified) | 2.6% (inactive)
COC(=O)c1ccc(NC(=O)CSc2nnc(C)n2-c2ccccc2)cc1 | 9.9% (inactive)
CCCn1nnnc1NCc1ccc(F)cc1 | -4.6% (inactive)
COc1cc2c(cc1OC)C(=S)NC1(CCCC1)C2 | -19.1% (inactive)
Oc1ccc(/C=N/Nc2ccc(C(F)(F)F)cn2)cc1 | -2.8% (inactive)
CCn1c(SCC(=O)N/N=C/c2ccc(O)c(OC)c2)nc2ccccc21 | 61.7% (active)
COC(=O)c1ccc2c(=O)n(-c3ccccc3)c(=S)[nH]c2c1 | 0.9% (inactive)
CC(C)c1ccc(NC(=O)C2CC(=O)N=C(N)S2)cc1 (stereo unspecified) | 7.7% (inactive)

SMILES | inhibition
Cc1cccc(C)c1NC(=O)CSc1nnc([C@H](C)NC(=O)OC(C)(C)C)o1 | -1.6% (inactive)
CC(C)(C)C1=CC(=O)C(=O)C(C(C)(C)C)=C1 | 61.2% (active)
CCOC(=O)C1C(c2ccc(O)c(OC)c2)NC(=S)NC1(O)C(F)(F)F (stereo unspecified) | -3% (inactive)
CCOC(=O)C1CCN(Cc2c(O)ccc3ccccc23)CC1 | 28.5% (inactive)
COc1ccc(NC(=S)N(Cc2cccc(Br)c2)CC2CCC(C(=O)O)CC2)cc1 (stereo unspecified) | -6.9% (inactive)
CC(C)N(CC#CCC(O)(c1ccccc1)C1CCCC1)CCO (stereo unspecified) | 58.1% (active)
COc1cc(CNc2ccc(CNc3ncn[nH]3)cc2)ccc1OCC(=O)NC(C)(C)C | 0.6% (inactive)
COc1ccc(CCNC(=O)c2nnn(CC(=O)Nc3cccc(F)c3)c2N)cc1OC | -0.3% (inactive)
CCOC(=O)C[n+]1c(C)sc2ccc(OC)cc21 | 3.3% (inactive)
COc1ccc(NS(=O)(=O)c2ccc(N3CCCC3)c(NC(=S)Nc3cccc(S(=O)(=O)N(C)C)c3)c2)cc1 | 69.9% (active)
O=[N+]([O-])c1c(NCCO)cc(N2CCN(Cc3ccc4c(c3)OCO4)CC2)c2nonc12 | 55.4% (active)
O=C(CCc1ccccc1)Nc1cc(NC(=O)CCc2ccccc2)cc(C(=O)O)c1 | 63.6% (active)
O=C(O[C@@H]1Cc2c(O)cc(O)cc2O[C@@H]1c1cc(O)c(O)c(O)c1)c1cc(O)c(O)c(O)c1 | 67.2% (active)
COc1ccc(NC(C)=O)cc1NC(C)C(=O)Nc1ccc(F)c(F)c1F (stereo unspecified) | 13.6% (inactive)
C/C(N)=C(/C#N)C(=O)CSc1nn(-c2ccc(Cl)cc2)c(=S)s1 | 5.6% (inactive)
O=S1(=O)NC(=NCCc2ccccn2)c2ccccc21 | -7.8% (inactive)
C=CCn1c(Cc2cccs2)nnc1SCC(=O)Nc1ccc(OC)c(OC)c1 | 5.9% (inactive)
O=C(c1ccc([N+](=O)[O-])cc1)N1CCN(C(=O)c2ccco2)CC1 | 1.1% (inactive)
Cc1ccc(C)c(N2CCN(C(c3ccc(N(C)C)cc3)c3nnnn3C(C)(C)C)CC2)c1 (stereo unspecified) | 12.6% (inactive)
